{"source": "PubChem BioAssay (NCI)", "key": {"[1]": {"assay": "NCI Yeast Anticancer Drug Screen. Data for the rad52 strain (AID 147);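 also: 0% = growth of vehicle-treated control cultures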", "settings": "S. cerevisiae rad52 mutant growth inhibition, active compounds read high", "procedure,_shortened": "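Inhibition of yeast growth, referenced to vehicle controls, was the measured output for a strain with defective DNA damage repair.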"}, "[2]": {"assay": "NCI Yeast Anticancer Drug Screen. Data for the wt1 strain (AID 149);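 also: 0% = growth of vehicle-treated wt1 cultures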", "settings": "S. cerevisiae wt1 strain (SPY 50644) growth inhibition, active compounds read high", "procedure,_shortened": "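Measured: growth of wt1 yeast under compound versus vehicle treatment, reported as inhibition.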"}, "[3]": {"assay": "NCI Yeast Anticancer Drug Screen. Data for the rad50EPP+ strain (AID 151);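 also: 0% = growth of vehicle-treated control cultures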", "settings": "S. cerevisiae rad50 mutant strain, active compounds read high", "procedure,_shortened": "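Genetically defined yeast (rad50EPP+, DNA damage repair alteration) is grown with compound, and inhibition of growth is expressed relative to vehicle-treated controls.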"}, "[4]": {"assay": "NCI Yeast Anticancer Drug Screen. Data for the mgt1 strain (AID 153)", "settings": "S. cerevisiae mgt1 mutant growth inhibition, active compounds read high", "procedure,_shortened": "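In the mgt1 strain, test compounds were added and growth inhibition was determined relative to vehicle-treated controls.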"}, "[5]": {"assay": "NCI Yeast Anticancer Drug Screen. Data for the rad50 strain (AID 155);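 also: 0% = growth of vehicle-only cultures of the same strain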", "settings": "S. cerevisiae rad50 strain growth inhibition, active compounds read high", "procedure,_shortened": "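Growth of the mutant yeast was measured after compound exposure and referenced to vehicle-treated cultures.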"}, "[6]": {"assay": "NCI Yeast Anticancer Drug Screen. Data for the mec2-1 strain (AID 157)", "settings": "S. cerevisiae mec2-1 strain, active compounds read high", "procedure,_shortened": "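Each compound was tested on mec2-1 yeast, a strain altered in DNA damage repair or cell cycle control. Growth inhibition is reported relative to vehicle.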"}, "[7]": {"assay": "NCI Yeast Anticancer Drug Screen. Data for the sgs1 mgt1 strain (AID 161);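 also: 0% = growth of cultures given vehicle only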", "settings": "S. cerevisiae sgs1 mgt1 strain, active compounds read high", "procedure,_shortened": "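Test agents were incubated with a DNA-repair-mutant yeast strain. Growth was then read and compared against vehicle-treated controls.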"}, "[8]": {"assay": "NCI Yeast Anticancer Drug Screen. Data for the CLN2oe strain (AID 163);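 also: 0% = growth of vehicle-only control cultures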", "settings": "S. cerevisiae CLN2oe strain, active compounds read high", "procedure,_shortened": "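First, the altered yeast strain was treated with each compound; second, its growth was measured; finally, inhibition was derived by comparison with vehicle controls.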"}, "[9]": {"assay": "NCI Yeast Anticancer Drug Screen. Data for the cln2 rad14 strain (AID 165);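 also: 0% = growth equal to vehicle treated cultures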", "settings": "S. cerevisiae cln2 rad14 strain, active compounds read high", "procedure,_shortened": "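Test compounds were added to cln2 rad14 yeast cultures; inhibition of growth was then determined by comparison with vehicle treatment.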"}, "[10]": {"assay": "NCI Yeast Anticancer Drug Screen. Data for the bub3 strain (AID 167)", "settings": "S. cerevisiae bub3 mutant strain, active compounds read high", "procedure,_shortened": "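Whole-cell yeast assay. The mutant strain was incubated with compounds, and growth inhibition was determined by comparison with vehicle-treated cells.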"}, "[11]": {"assay": "NCI Yeast Anticancer Drug Screen. Data for the wt2 strain (AID 169);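 also: 0% = growth of vehicle-treated yeast cultures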", "settings": "S. cerevisiae wt2 strain growth inhibition, active compounds read high", "procedure,_shortened": "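The panel's yeast strains carry defined changes in DNA repair or cell cycle genes. Each strain is grown with compound, and growth loss is scored relative to vehicle.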"}, "[12]": {"assay": "NCI Yeast Anticancer Drug Screen. Data for the mlh1 strain (AID 171);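 also: 0% = growth of vehicle-treated control cultures of the same strain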", "settings": "S. cerevisiae mlh1 strain growth inhibition, active compounds read high", "procedure,_shortened": "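Inhibition values reflect reduced yeast growth in the presence of compound, referenced to vehicle controls, using a strain chosen for its alteration in DNA repair or cell cycle control.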"}, "[13]": {"assay": "NCI Yeast Anticancer Drug Screen. Data for the sgs1 strain (AID 173);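 also: 0% = growth of vehicle-only control cultures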", "settings": "S. cerevisiae sgs1 mutant, active compounds read high", "procedure,_shortened": "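Vehicle-treated cultures served as reference for growth inhibition of a yeast strain altered in DNA damage repair or cell cycle control after compound exposure.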"}, "[14]": {"assay": "NCI Yeast Anticancer Drug Screen. Data for the mlh1 rad18 strain (AID 175)", "settings": "S. cerevisiae mlh1 rad18 strain growth inhibition, active compounds read high", "procedure,_shortened": "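Inhibition values reflect reduced growth of mutant yeast versus vehicle-treated controls following compound exposure; the mutations affect DNA damage repair.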"}, "[15]": {"assay": "NCI Yeast Anticancer Drug Screen. Data for the rad18 strain (AID 177)", "settings": "S. cerevisiae rad18 mutant growth inhibition, active compounds read high", "procedure,_shortened": "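Steps: expose repair-mutant yeast to compound; measure growth; express as inhibition relative to vehicle control.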"}, "[16]": {"settings": "at 5.0 µM (retest, dose inferred, filed as 0.5)"}, "[17]": {"settings": "at 50.0 µM (retest, dose inferred, filed as 5.0)"}}, "note": "Compounds without any hit were thinned out: in the full panel of roughly 79,000, 15% have a hit. Values without a mark were called inactive. Calls of active or inactive are those of the source. Rule as the data show it: active = growth inhibition above about 70%; inactive = the rest."}
{"smiles": "CC(C)C(C)/C=C\\C(C)C1CCC2C3=CC=C4CC(O)CCC4(C)C3CCC21C", "note": "(stereo not drawn)", "values": [{"measurement": "growth inhibition", "setting": "[1]; at 1.2 µM", "value": -1, "unit": "%"}, {"measurement": "growth inhibition", "setting": "[1]; at 3.7 µM", "value": -2, "unit": "%"}, {"measurement": "growth inhibition", "setting": "[1]; at 11.0 µM", "value": -1, "unit": "%"}, {"measurement": "growth inhibition", "setting": "[1]; at 33.0 µM", "value": -1, "unit": "%"}, {"measurement": "growth inhibition", "setting": "[1]; at 100.0 µM", "value": 17, "unit": "%"}, {"measurement": "growth inhibition", "setting": "[2]; at 1.2 µM", "value": 2, "unit": "%"}, {"measurement": "growth inhibition", "setting": "[2]; at 3.7 µM", "value": -1, "unit": "%"}, {"measurement": "growth inhibition", "setting": "[2]; at 11.0 µM", "value": 0, "unit": "%"}, {"measurement": "growth inhibition", "setting": "[2]; at 33.0 µM", "value": -3, "unit": "%"}, {"measurement": "growth inhibition", "setting": "[2]; at 100.0 µM", "value": -3, "unit": "%"}, {"measurement": "growth inhibition", "setting": "[3]; at 1.2 µM", "value": -2, "unit": "%"}, {"measurement": "growth inhibition", "setting": "[3]; at 3.7 µM", "value": -3, "unit": "%"}, {"measurement": "growth inhibition", "setting": "[3]; at 11.0 µM", "value": -9, "unit": "%"}, {"measurement": "growth inhibition", "setting": "[3]; at 33.0 µM", "value": -9, "unit": "%"}, {"measurement": "growth inhibition", "setting": "[3]; at 100.0 µM", "value": 1, "unit": "%"}, {"measurement": "growth inhibition", "setting": "[4]; at 1.2 µM", "value": 0, "unit": "%"}, {"measurement": "growth inhibition", "setting": "[4]; at 3.7 µM", "value": 3, "unit": "%"}, {"measurement": "growth inhibition", "setting": "[4]; at 11.0 µM", "value": -1, "unit": "%"}, {"measurement": "growth inhibition", "setting": "[4]; at 33.0 µM", "value": -9, "unit": "%"}, {"measurement": "growth inhibition", "setting": "[4]; at 100.0 µM", "value": -4, "unit": "%"}, {"measurement": "growth inhibition", "setting": "[5]; at 1.2 µM", "value": -1, "unit": "%"}, {"measurement": "growth inhibition", "setting": "[5]; at 3.7 µM", "value": 5, "unit": "%"}, {"measurement": "growth inhibition", "setting": "[5]; [16]", "value": 51, "unit": "%"}, {"measurement": "growth inhibition", "setting": "[5]; at 11.0 µM", "value": -3, "unit": "%"}, {"measurement": "growth inhibition", "setting": "[5]; at 33.0 µM", "value": -1, "unit": "%"}, {"measurement": "growth inhibition", "setting": "[5]; [17]", "value": "84% (active)"}, {"measurement": "growth inhibition", "setting": "[5]; at 50.0 µM", "value": "83.2% (active)"}, {"measurement": "growth inhibition", "setting": "[5]; at 100.0 µM", "value": 22, "unit": "%"}, {"measurement": "growth inhibition", "setting": "[6]; at 1.2 µM", "value": 0, "unit": "%"}, {"measurement": "growth inhibition", "setting": "[6]; at 3.7 µM", "value": 0, "unit": "%"}, {"measurement": "growth inhibition", "setting": "[6]; [16]", "value": "89% (active)"}, {"measurement": "growth inhibition", "setting": "[6]; at 11.0 µM", "value": -2, "unit": "%"}, {"measurement": "growth inhibition", "setting": "[6]; at 33.0 µM", "value": -1, "unit": "%"}, {"measurement": "growth inhibition", "setting": "[6]; [17]", "value": "99% (active)"}, {"measurement": "growth inhibition", "setting": "[6]; at 50.0 µM", "value": 44.5, "unit": "%"}, {"measurement": "growth inhibition", "setting": "[6]; at 100.0 µM", "value": -17, "unit": "%"}, {"measurement": "growth inhibition", "setting": "[7]; [16]", "value": 17, "unit": "%"}, {"measurement": "growth inhibition", "setting": "[7]; [17]", "value": 48, "unit": "%"}, {"measurement": "growth inhibition", "setting": "[7]; at 50.0 µM", "value": 66.7, "unit": "%"}, {"measurement": "growth inhibition", "setting": "[8]; at 1.2 µM", "value": 0, "unit": "%"}, {"measurement": "growth inhibition", "setting": "[8]; at 3.7 µM", "value": -2, "unit": "%"}, {"measurement": "growth inhibition", "setting": "[8]; at 11.0 µM", "value": -2, "unit": "%"}, {"measurement": "growth inhibition", "setting": "[8]; at 33.0 µM", "value": -4, "unit": "%"}, {"measurement": "growth inhibition", "setting": "[8]; at 100.0 µM", "value": 11, "unit": "%"}, {"measurement": "growth inhibition", "setting": "[9]; [16]", "value": "91% (active)"}, {"measurement": "growth inhibition", "setting": "[9]; [17]", "value": "95% (active)"}, {"measurement": "growth inhibition", "setting": "[9]; at 50.0 µM", "value": 35.4, "unit": "%"}, {"measurement": "growth inhibition", "setting": "[10]; at 1.2 µM", "value": -1, "unit": "%"}, {"measurement": "growth inhibition", "setting": "[10]; at 3.7 µM", "value": 3, "unit": "%"}, {"measurement": "growth inhibition", "setting": "[10]; [16]", "value": "99% (active)"}, {"measurement": "growth inhibition", "setting": "[10]; at 11.0 µM", "value": -2, "unit": "%"}, {"measurement": "growth inhibition", "setting": "[10]; at 33.0 µM", "value": -10, "unit": "%"}, {"measurement": "growth inhibition", "setting": "[10]; [17]", "value": "99% (active)"}, {"measurement": "growth inhibition", "setting": "[10]; at 50.0 µM", "value": 42, "unit": "%"}, {"measurement": "growth inhibition", "setting": "[10]; at 100.0 µM", "value": 32, "unit": "%"}, {"measurement": "growth inhibition", "setting": "[11]; at 1.2 µM", "value": 0, "unit": "%"}, {"measurement": "growth inhibition", "setting": "[11]; at 3.7 µM", "value": 1, "unit": "%"}, {"measurement": "growth inhibition", "setting": "[11]; at 11.0 µM", "value": 1, "unit": "%"}, {"measurement": "growth inhibition", "setting": "[11]; at 33.0 µM", "value": 1, "unit": "%"}, {"measurement": "growth inhibition", "setting": "[11]; at 100.0 µM", "value": 14, "unit": "%"}, {"measurement": "growth inhibition", "setting": "[12]; at 1.2 µM", "value": -1, "unit": "%"}, {"measurement": "growth inhibition", "setting": "[12]; at 3.7 µM", "value": -3, "unit": "%"}, {"measurement": "growth inhibition", "setting": "[12]; at 11.0 µM", "value": -5, "unit": "%"}, {"measurement": "growth inhibition", "setting": "[12]; at 33.0 µM", "value": -11, "unit": "%"}, {"measurement": "growth inhibition", "setting": "[12]; at 100.0 µM", "value": 10, "unit": "%"}, {"measurement": "growth inhibition", "setting": "[13]; at 1.2 µM", "value": -1, "unit": "%"}, {"measurement": "growth inhibition", "setting": "[13]; at 3.7 µM", "value": -4, "unit": "%"}, {"measurement": "growth inhibition", "setting": "[13]; at 11.0 µM", "value": -3, "unit": "%"}, {"measurement": "growth inhibition", "setting": "[13]; at 33.0 µM", "value": -6, "unit": "%"}, {"measurement": "growth inhibition", "setting": "[13]; at 100.0 µM", "value": 19, "unit": "%"}, {"measurement": "growth inhibition", "setting": "[14]; [16]", "value": 40, "unit": "%"}, {"measurement": "growth inhibition", "setting": "[14]; [17]", "value": "81% (active)"}, {"measurement": "growth inhibition", "setting": "[14]; at 50.0 µM", "value": "86.5% (active)"}, {"measurement": "growth inhibition", "setting": "[15]; at 1.2 µM", "value": -2, "unit": "%"}, {"measurement": "growth inhibition", "setting": "[15]; at 3.7 µM", "value": -5, "unit": "%"}, {"measurement": "growth inhibition", "setting": "[15]; at 11.0 µM", "value": -13, "unit": "%"}, {"measurement": "growth inhibition", "setting": "[15]; at 33.0 µM", "value": -19, "unit": "%"}, {"measurement": "growth inhibition", "setting": "[15]; at 100.0 µM", "value": -7, "unit": "%"}]}
